# “And” between values parts separate entries of the source, which are not always exact repeats. Identical values can stand only once. Results filed as inconclusive are left out. Entries that show only a call come without a potency. A number with no mark means an inactive call. The source made the active and inactive calls. The call rests on the fitted dose curve; in most records, active means well fitted curve in the direction sought with a large enough effect; inconclusive means small, poorly fitted or top-dose-only effect, or another doubt; inactive means no such curve, though single readings can be large; an effect the other way counts as inactive or inconclusive.
# Tests used:
# [1] = Viability qHTS for spleen associated tyrosine kinase inhibitor (SYKi) naive MV4-11 cells (AID 1963823); further: nearly all actives have a fitted effect of over 40% in size
# Procedure, shortened: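 Compounds were dispensed acoustically onto plates, MV4-11 cells (SYKi-naive) added at 500 per well, and plates incubated 72 hr at 37 C. CellTiter-Glo was added and luminescence measured after 10 min.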
# [2] = Viability qHTS for spleen associated tyrosine kinase inhibitor (SYKi) drug resistant MV4-11 cells (AID 1963824); further: nearly all actives have a fitted effect of over 35% in size
# Procedure, shortened: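 SYK-inhibitor-resistant MV4-11 AML cells were seeded at 500 per well onto compound and cultured 72 hours (37 °C, 5% CO2). CellTiter-Glo was then added, and after 10 min at room temperature, luminescence gave viability.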
# [3] = Quantitative highthroughput screen to assess conditional lethalithy of NOMO1 cells grown in RPMI1640 with untreated serum (RPMI+s) (AID 1963876); further: nearly all actives have a fitted effect of over 35% in size
# Procedure, shortened: (§1)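 Each medium arm—HPLM with 10% dialyzed FBS, or RPMI1640 with 5 mM glucose and 10% untreated or dialyzed FBS—was screened against an 11-point, 3-fold compound titration for 48 h at 37 °C, with CellTiter-Glo luminescence as endpoint.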
# [4] = Quantitative highthroughput screen to assess conditional lethalithy of NOMO1 cells grown in RPMI1640 with dialyzed fetal bovine serum (RPMI+ds) (AID 1963877); further: nearly all actives have a fitted effect of over 30% in size; on Viability: series mostly up to about 46 µM
# Procedure, shortened: as §1
# [5] = Quantitative highthroughput screen to assess conditional lethalithy of NOMO1 cells grown in Human Plasma-Like Medium with dialyzed fetal bovine serum (HPLM+ds) (AID 1963878); further: nearly all actives have a fitted effect of over 35% in size
# Procedure, shortened: as §1
# [6] = Quantitative highthroughput screen to assess conditional lethalithy of P12 Ichikawa cells grown in Human Plasma-Like Medium with dialyzed fetal bovine serum (HPLM+ds) (AID 1963879); conditions: Potency: viability; further: nearly all actives have a fitted effect of over 35% in size; on Viability: series mostly up to about 46 µM
# Procedure, shortened: as §1
# [7] = Quantitative highthroughput screen to assess conditional lethalithy of P12 Ichikawa cells grown in RPMI1640 with dialyzed fetal bovine serum (RPMI+ds) (AID 1963880); conditions: Potency: P12-Ichikawa viability; further: nearly all actives have a fitted effect of over 35% in size
# Procedure, shortened: as §1
# [8] = Quantitative highthroughput screen to assess conditional lethalithy of P12 Ichikawa cells grown in RPMI1640 with untreated serum (RPMI+s) (AID 1963881); conditions: Potency: viability; further: nearly all actives have a fitted effect of over 35% in size; on Viability: series mostly up to about 46 µM
# Procedure, shortened: as §1
# [9] = Quantitative highthroughput screen to assess conditional lethalithy of SEM cells grown in Human Plasma-Like Medium with dialyzed fetal bovine serum (HPLM+ds) (AID 1963882); further: nearly all actives have a fitted effect of over 35% in size; on Viability: series mostly up to about 46 µM
# Procedure, shortened: as §1
# [10] = Cellular viability qHTS for adrenocortical cancer (ACC) cell line SW-13 (AID 1963989); conditions: SW-13 ACC cells viability, CellTiter-Glo, 48 h; activity (max response): active compounds read low; further: nearly all actives have a fitted effect of over 65% in size;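 on activity (max response): cells grown in serum-free medium with ITS supplement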
# Procedure, shortened: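 Luminescent ATP read-out (CellTiter-Glo, 20 min at room temperature) measured metabolically competent SW-13 cells after 48 h compound treatment. Final concentrations spanned up to 46 uM; bortezomib served as positive control.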
# [11] = Cellular viability qHTS for adrenocortical cancer (ACC) cell line NCI-H295R (AID 1963990); further: nearly all actives have a fitted effect of over 60% in size
# Procedure, shortened: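 IC50 and maximal efficacy derive from four-parameter logistic modelling of titration curves, with reads scaled between DMSO-only wells (0%) and doxorubicin hydrochloride (100% inhibition). Compounds spanned up to 46 uM over 48 h.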
# [12] = Quantitative highthroughput screen to assess conditional lethalithy of SEM cells grown in RPMI1640 with dialyzed fetal bovine serum (RPMI+ds) (AID 1963884); further: nearly all actives have a fitted effect of over 35% in size; on Viability: series mostly up to about 46 µM
# Procedure, shortened: as §1
# [13] = Quantitative highthroughput screen to assess conditional lethalithy of SEM cells grown in RPMI1640 with unreated serum (RPMI+s) (AID 1963883); further: nearly all actives have a fitted effect of over 35% in size
# Procedure, shortened: as §1
# Potency means the concentration at half of the fitted maximal effect.
Structure (SMILES),Potency [1],Potency [2],Potency [3],Potency [4],Potency [5],Potency [6],Potency [7],Potency [8],Potency [9],activity (max response) [10],Potency [11],Potency [12],Potency [13],Potency [10]
CCOC(=O)[C@H](CCc1ccccc1)N[C@H]1CS[C@H](c2cccs2)CN(CC(=O)O)C1=O,7.42 µM (active),13.3 µM (active) and 5.9 µM (active),10.5 µM (active),13.2 µM (active),5.26 µM (active),8.33 µM (active),14.8 µM (active),9.35 µM (active),inactive,6.33% and 0.504%,inactive,–,–,–
CCC(=O)NCC[C@@H]1CCc2ccc3c(c21)CCO3,inactive,inactive,inactive,inactive,inactive,inactive,inactive,inactive,3.32 µM (active),-6.57%,inactive,5.26 µM (active),–,–
Cc1[nH]nc2ccc(-c3cncc(OC[C@@H](N)Cc4ccccc4)c3)cc12,82 nM (active) and 132 nM (active),0.116 µM (active),2.96 µM (active),2.35 µM (active),1.66 µM (active),4.18 µM (active),3.32 µM (active),2.96 µM (active),–,–,–,2.35 µM (active),2.09 µM (active),0.562 µM (active)
NCCc1cnc[nH]1,13.3 µM (active),inactive,inactive,inactive,inactive,inactive,inactive,inactive,inactive,7.56% and -0.338%,inactive,–,–,–
COc1ccc(C2CNC(=O)C2)cc1OC1CCCC1 (centres undefined),0.525 µM (active),inactive,inactive,inactive,inactive,inactive,inactive,inactive,inactive,1.73% and 4.14%,inactive,inactive,–,–
COc1ccc(COc2cc3oc(=O)c4cc(C(C)O)ccc4c3cc2OC)cc1 (centres undefined),inactive,8.2 µM (active) and 4.68 µM (active),inactive,inactive,inactive,inactive,inactive,18.7 µM (active),18.7 µM (active),–,inactive,–,–,–
CCOC(=O)Nc1ccc(NCc2ccc(F)cc2)nc1N,14.8 µM (active),16.6 µM (active),inactive,inactive,inactive,inactive,inactive,inactive,inactive,–,inactive,inactive,–,–
CCCCCCCCc1ccc(CCC(N)(CO)CO)cc1,5.17 µM (active),4.61 µM (active),18.7 µM (active),23.5 µM (active),14.8 µM (active),23.5 µM (active),18.7 µM (active),18.7 µM (active),23.5 µM (active),–,7.08 µM (active),–,–,17.8 µM (active)
CN(C)c1nc(N(C)C)nc(N(C)C)n1,inactive,inactive,inactive,inactive,inactive,inactive,inactive,inactive,–,-1.75% and -4.21%,inactive,inactive,inactive,–
CCNc1cc(NC2CCC(O)CC2)nc(Nc2ccc3c(ccn3Cc3ccccc3)c2)n1 (centres undefined),8.33 µM (active),14.6 µM (active),inactive,inactive,inactive,inactive,inactive,inactive,inactive,-9.82%,inactive,–,–,–
Cc1cc(C(C)Nc2ccccc2)c2nc(N3CCOCC3)cc(=O)n2c1 (centres undefined),9.2 µM (active) and 5.9 µM (active),10.3 µM (active) and 9.34 µM (active),inactive,inactive,inactive,inactive,inactive,inactive,inactive,-14.6%,inactive,–,–,–
CC1(C)CNc2cc(NC(=O)c3cccnc3NCc3ccncc3)ccc21,2.31 µM (active),5.17 µM (active) and 5.9 µM (active),inactive,inactive,inactive,inactive,inactive,inactive,–,-22.3%,inactive,–,–,–
CCC(C)SSc1ncc[nH]1 (centres undefined),9.34 µM (active),8.33 µM (active),18.7 µM (active),23.5 µM (active),14.8 µM (active),18.7 µM (active),13.2 µM (active),18.7 µM (active),–,–,20 µM (active),–,–,–
O=C1CCC[C@@H]2[C@H]3CCC[N+]4([O-])CCC[C@@H](CN12)[C@@H]34 (some centres undefined),inactive,inactive,8.33 µM (active),7.43 µM (active),5.9 µM (active),inactive,–,inactive,6.62 µM (active),-8.5%,inactive,–,7.43 µM (active),–
C[C@@H](NC(=O)c1ncnc(N)c1Cl)c1ncc(C(=O)Nc2cc(C(F)(F)F)c(Cl)cn2)s1,9.2 µM (active),16.6 µM (active),inactive,inactive,16.6 µM (active),inactive,–,inactive,inactive,–,–,inactive,inactive,20 µM (active)
